Experimental data taken from paper PMC4336329 (PLoS ONE, 2015).
About 14,000 (4.5%) of roughly 310,000 compounds showed an effect of 50% or more. The effect is printed as a negative number. Many of the other results were omitted from the sample, so strong results are more common in it than they were.

What follows are molecules tested against human ether-à-go-go-related gene (hERG) potassium channel (human, UniProt Q12809) (assay: primary screen, population patch clamp on CHO cells stably expressing hERG; higher = less effect of the substance).
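Note: peak tail current of the secondary pulse compared with the same well before compound.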

human ether-à-go-go-related gene (hERG) potassium channel, sequence (Q12809 whole entry, looked up): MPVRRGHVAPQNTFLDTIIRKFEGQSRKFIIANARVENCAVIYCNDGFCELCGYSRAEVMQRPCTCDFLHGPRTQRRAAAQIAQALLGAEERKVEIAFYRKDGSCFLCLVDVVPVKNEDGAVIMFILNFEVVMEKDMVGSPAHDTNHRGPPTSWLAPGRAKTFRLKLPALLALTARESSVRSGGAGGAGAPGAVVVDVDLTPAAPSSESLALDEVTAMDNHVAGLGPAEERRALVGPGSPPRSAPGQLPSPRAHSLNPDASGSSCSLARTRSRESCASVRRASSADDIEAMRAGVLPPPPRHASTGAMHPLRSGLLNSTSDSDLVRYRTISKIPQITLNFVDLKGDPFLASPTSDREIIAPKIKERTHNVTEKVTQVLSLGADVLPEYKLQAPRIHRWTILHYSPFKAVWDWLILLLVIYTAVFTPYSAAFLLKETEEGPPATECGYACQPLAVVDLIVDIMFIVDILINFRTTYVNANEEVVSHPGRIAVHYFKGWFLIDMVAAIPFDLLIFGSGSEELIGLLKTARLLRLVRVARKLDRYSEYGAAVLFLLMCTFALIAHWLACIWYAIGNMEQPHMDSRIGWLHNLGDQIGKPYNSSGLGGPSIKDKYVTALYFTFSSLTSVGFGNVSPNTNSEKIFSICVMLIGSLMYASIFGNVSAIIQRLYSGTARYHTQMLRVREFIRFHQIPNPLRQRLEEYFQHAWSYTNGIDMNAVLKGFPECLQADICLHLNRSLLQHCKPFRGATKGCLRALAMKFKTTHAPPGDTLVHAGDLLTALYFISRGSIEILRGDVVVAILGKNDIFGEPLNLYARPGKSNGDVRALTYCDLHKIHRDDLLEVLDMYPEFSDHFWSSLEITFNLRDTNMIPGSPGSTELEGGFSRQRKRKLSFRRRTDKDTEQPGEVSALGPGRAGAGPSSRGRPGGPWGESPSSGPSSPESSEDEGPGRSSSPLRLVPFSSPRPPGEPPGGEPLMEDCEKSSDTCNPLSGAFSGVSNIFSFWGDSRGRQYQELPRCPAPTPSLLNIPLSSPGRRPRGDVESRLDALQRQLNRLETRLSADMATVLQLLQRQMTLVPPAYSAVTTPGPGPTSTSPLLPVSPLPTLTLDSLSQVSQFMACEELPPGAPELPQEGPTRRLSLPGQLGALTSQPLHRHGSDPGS

Row | SMILES | hERG current change (%, negative = inhibition) at 10uM [%]
1 | COCCCNCCCOc1ccc(Cl)cc1C(C)(C)C | -57.5
2 | COc1ccc(CNc2nc(SCc3cc(=O)n4cc(Cl)ccc4n3)nc3ccccc23)cc1 | -44
3 | CC(=O)N1CCN(C(=O)COc2ccc3oc4c(c3c2)CCCC4)CC1 | -25.4
4 | CCOC(=O)C1CCCN(Cc2nc(N)nc(Nc3ccc(Cl)cc3)n2)C1 (centres unmarked) | -79
5 | COc1ccc(Cn2c(=O)[nH]c3cc(OC)c(OC)cc3c2=O)cc1 | 7.17
6 | C/C(=N\NC(=O)C(C)Nc1cccc(Cl)c1)c1ccc([N+](=O)[O-])cc1 (centres unmarked) | -50.5
7 | CCN1/C(=C/C=C/C=C/C=C/c2sc3ccccc3[n+]2CC)Sc2ccccc21.[I-] | -49.5
8 | O=C(c1cccs1)N1CCn2c1nc1ccccc12 | -25.5
9 | COc1cccc(C(CC(=O)O)NS(=O)(=O)c2ccc3c(c2)N(C(C)=O)CC(C)O3)c1 (centres unmarked) | 24.4
10 | Cc1ccc(NCc2nnc(SCC(N)=O)n2CC2CCCO2)c(C)c1 (centres unmarked) | 8.71
11 | CCCOc1ccc(C(O)C(CN2CCOCC2)c2ccccc2)cc1.Cl (centres unmarked) | 1.07
12 | NC(=O)c1cnn2c(-c3cccc(C(F)(F)F)c3)ccnc12 | -2.33
13 | CCOC(=O)c1ccc(NC(=O)CCc2nnc3ccc(N4CCCC4)nn23)cc1 | 5.84
14 | C=CC#CC1(O)CC(C)[N+](C)(C)CC1C.[I-] (centres unmarked) | 17.4
15 | CCCNc1c(NS(=O)(=O)c2ccc(OC)c(OC)c2)c(=O)oc2ccccc12 | -74.1
16 | COc1ccc(/C=N/NC(=O)c2ccc(O)cc2)cc1CN1CCCc2ccccc21 | 0.817
17 | CSCC(C)N1CCC(n2nccc2NC(=O)c2ccc3c(c2)OCO3)CC1 (centres unmarked) | -2.95
18 | Cc1cccc2nc(CSc3nnc(N)s3)cn12 | -9.23
19 | Cc1cc(C)n(CC(=O)NNC(=O)c2cccc(C(F)(F)F)c2)n1 | 12.7

Row | SMILES | hERG current change (%, negative = inhibition) at 10uM [%]
20 | Cc1ccc(CN2CCN(Cc3ccon3)CC2CCO)cc1 (centres unmarked) | -11.1
21 | Clc1ccc(-c2cn(-c3ccccc3)c3[n+]2CCS3)cc1.[Br-] | -59.4
22 | CCC(=O)c1ccc(N2CCN(C(=O)Cc3ccccc3)CC2)c(F)c1 | -36.5
23 | Cc1cccc(NC(=O)NC2CC3CCC(C2)N3Cc2ccco2)c1 (centres unmarked) | -2.61
24 | Cc1ccc(C)c(N2CCN(c3nc4ccccc4c(=O)n3Cc3ccccc3)CC2)c1 | 14.1
25 | O=C(C1=C[C@@H](c2coc3ccccc3c2=O)C[C@@H](OCCCCO)O1)N1CCN(Cc2ccccc2)CC1 | -57.9
26 | Cl.OC(COc1ccc(Br)cc1)CN1CCOCC1 (centres unmarked) | -0.178
27 | CCN(CC)c1ccc(CNCCc2ccc(F)cc2)cc1.Cl | -58.8
28 | CC(C)(C)NC(=O)CN(CCN1CCOCC1)C(=O)CNS(=O)(=O)c1ccccc1 | 19.4
29 | COc1ccc(-c2cn3c(C)c(C(=O)NC(C)C)sc3n2)cc1 | 6.65
30 | C=CCc1cc(Cl)ccc1OCCOCCNC(C)(C)C.O=C(O)C(=O)O | -49.5
31 | CC1SC(c2ccccc2)N(CC(O)c2ccc([N+](=O)[O-])cc2)C1=O (centres unmarked) | -80.6
32 | N#Cc1ccc(-c2csc(-c3ccno3)n2)cc1 | -14.6
33 | CCOc1ccc(NC(=O)C(=O)NCCN2CCN(C(=O)c3ccc(C)cc3)CC2)cc1 | -75.2
34 | O=C(/C=C/c1ccc(Cl)cc1)NCCN1CCOCC1 | -24
35 | Cc1c(NC(=S)/C=C2\N(C)c3ccccc3C2(C)C)c(=O)n(-c2ccccc2)n1C | 0.171
36 | COC(C(=O)Nc1ccnn1C1CCN(Cc2cnn(C(C)C)c2)CC1)c1ccccc1 (centres unmarked) | -2.06
37 | COc1ccc(Nc2cnn(-c3nc4ccccc4s3)c(=O)c2Cl)cc1 | -3.58
38 | Cc1ccc(NC(=O)c2cc3ccccc3o2)cc1Cl | 19.7

Row | SMILES | hERG current change (%, negative = inhibition) at 10uM [%]
39 | Cc1oc(-c2ccccc2F)nc1CN1CCC(C(=O)NCc2cccnc2)CC1 | -26.7
40 | CCCn1c(SCC(=O)c2[nH]c(C)c(C(C)=O)c2C)n[nH]c1=O | -1.57
41 | Cc1csc2c(N3CCN(C(=O)Nc4ccccc4)CC3)ncnc12 | -25.4
42 | O=C(COc1ccccc1)N1CCN(S(=O)(=O)c2cccs2)CC1 | -31
43 | CCOc1ccc(/C=N/NC(=O)C2CC2)cc1OC | 18.3
44 | O/N=C\c1ccccc1Oc1ccc(F)cc1 | 12.8
45 | CNC(=O)c1nnc(Cc2ccc(F)cc2)o1 | 9.51
46 | COCCn1c(SCC(=O)Nc2cccnc2Cl)nc2cc(Cl)ccc2c1=O | -29.6
47 | O=C(O)c1ccccc1C(=O)NCCCCCCNC(=O)c1ccccc1C(=O)O | 7.63
48 | CC(=O)NCCn1c(SCC(=O)OCc2ccccc2)nc2ccccc2c1=O | -60.2
49 | N#Cc1ccc(NC(=O)CN2CCCC2)cc1Cl | 0.986
50 | O=C(COC(=O)c1cccnc1Cl)Nc1cc(S(=O)(=O)N2CCCCC2)ccc1Cl | -18.9
51 | Cc1cc(C)nc(NC(N)=NCCc2c[nH]c3ccccc23)n1 | 11.6
52 | C/C(=N\NC(=O)c1cccc(S(=O)(=O)N2CCCC2)c1)c1ccncc1 | -1.9
53 | COc1ccccc1CNC(=O)c1ccc(N(C)S(=O)(=O)c2ccc(C)cc2)cc1 | 17.5
54 | COc1ccc(/C=C(/NC(=O)c2ccc(Br)cc2)C(=O)N2CCOCC2)cc1 | 5.5
55 | COc1ccccc1CNC(=O)CN1CCC(NC(=O)c2ccccc2F)CC1.Cl | -14.5
56 | C=CCn1c(SCC(=O)N2CCN(CCO)CC2)nc2sc3c(c2c1=O)CCC3 | -20.9
